# From PubChem BioAssay
# Most compounds without a hit are left out; they make up all but 10% or so of the library.
# JMJD2A Tudor = inhibitors of human JMJD2A Tudor domain; Potency, µM (titrated, usually from 114 µM), for the others: at the top dose activity change, negative = inhibition, hits mostly inhibitors; 4.4% of 390,000 active; AlphaScreen JMJD2A-Tudor / H3K4me3 peptide binding; O75164; note: potency is the fitted concentration of half-maximal effect; % is set by controls: 0 for no effect and ±100 for the full control effect; nearly all actives have a fitted effect of over 50% in size
# Target sequence (O75164 whole entry, looked up, the tested form may be a part): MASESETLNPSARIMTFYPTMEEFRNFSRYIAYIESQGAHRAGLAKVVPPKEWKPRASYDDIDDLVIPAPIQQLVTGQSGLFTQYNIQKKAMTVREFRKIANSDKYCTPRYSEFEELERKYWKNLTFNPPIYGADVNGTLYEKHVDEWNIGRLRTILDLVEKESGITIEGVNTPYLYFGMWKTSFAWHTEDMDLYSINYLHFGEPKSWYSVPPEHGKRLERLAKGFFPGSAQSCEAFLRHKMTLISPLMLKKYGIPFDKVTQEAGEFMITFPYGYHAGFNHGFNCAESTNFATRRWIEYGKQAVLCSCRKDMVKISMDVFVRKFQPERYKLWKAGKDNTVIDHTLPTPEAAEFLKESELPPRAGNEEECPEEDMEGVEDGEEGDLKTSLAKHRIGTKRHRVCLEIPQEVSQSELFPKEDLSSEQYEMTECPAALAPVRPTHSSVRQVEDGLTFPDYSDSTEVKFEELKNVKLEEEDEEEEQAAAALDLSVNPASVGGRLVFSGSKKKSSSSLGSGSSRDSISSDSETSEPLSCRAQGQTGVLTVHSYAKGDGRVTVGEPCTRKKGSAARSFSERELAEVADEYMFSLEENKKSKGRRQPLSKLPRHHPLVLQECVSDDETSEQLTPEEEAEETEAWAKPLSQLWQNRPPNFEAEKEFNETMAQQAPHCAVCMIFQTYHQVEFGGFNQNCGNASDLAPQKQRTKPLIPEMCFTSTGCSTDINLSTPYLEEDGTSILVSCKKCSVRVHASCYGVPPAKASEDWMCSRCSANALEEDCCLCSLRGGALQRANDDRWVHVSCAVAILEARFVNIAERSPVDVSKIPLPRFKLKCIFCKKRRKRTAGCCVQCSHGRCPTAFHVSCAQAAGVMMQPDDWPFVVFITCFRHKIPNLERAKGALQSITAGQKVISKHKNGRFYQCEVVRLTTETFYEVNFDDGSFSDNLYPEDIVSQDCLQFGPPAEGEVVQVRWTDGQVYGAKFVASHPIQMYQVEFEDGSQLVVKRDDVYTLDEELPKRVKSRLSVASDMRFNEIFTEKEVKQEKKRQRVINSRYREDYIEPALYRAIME
# HP1b binding inh = HP1-beta chromodomain-methylated histone interaction inhibition | P83916 | 0.56% of 390,000 active | AlphaScreen HP1-beta / biotin-H3K9me3 peptide binding | Potency, µM (doses to about 114 µM), for the others: top-dose activity change, negative = inhibition, usual class: inhibitors; note: potency is the fitted concentration of half-maximal effect; nearly all actives have a fitted effect of over 70% in size
#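 AlphaScreen: HP1-beta (50 nM) preformed 30 min with biotin-H3(1-18)K9me3 peptide (50 nM) in PBS pH 7.4, 0.01% Tween-20. Compound added for 30 min at RT, then streptavidin donor/nickel chelate acceptor beads (10 ug/mL) for 30 min.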
# BAZ2B inh = inhibitors of human BAZ2B bromodomain | Q9UIF8 | 4.4% of 360,000 active | AlphaScreen BAZ2B-H3K14Ac peptide displacement | Potency, µM (titrated, usually from 114 µM), for the others: at the top dose activity change, negative = inhibition, actives largely listed as inhibitors; note: potency is the fitted concentration of half-maximal effect; % is set by controls: 0 for no effect and ±100 for the full control effect; nearly all actives have a fitted effect of over 60% in size
#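 BAZ2B 50 nM plus b-H3(5-23)K14Ac 50 nM, PBS pH 7.4/0.01% Tween-20, 30 min RT; compound added (max 110 uM), 30 min RT; streptavidin donor/Ni-chelate acceptor beads 10 ug/mL final, 20 min dark; AlphaScreen read.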
# G9a inh = G9a (human) methyltransferase inhibition | G9a H3K9 monomethylation, AlphaScreen, 2 h | Potency, µM (doses to about 102 µM), for inactives: at the highest dose activity, negative = inhibition, most hits filed as inhibitors | 8.8% of 350,000 active | AID 504332; note: potency is the fitted concentration of half-maximal effect; % is set by controls: 0 for no effect and ±100 for the full control effect; nearly all actives have a fitted effect of over 75% in size
#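 Chemiluminescent proximity detection of H3K9 monomethylation, read after 10 min bead incubation in the dark. Reaction: 20 nM G9a, 500 nM biotin-H3K9 peptide, 20 uM SAM cofactor, 2 h, room temperature, following 15 min enzyme-compound preincubation.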
# CtBP-E1A blk = blocks the CtBP interaction with E1A | AlphaScreen GST-E1A/His-CtBP binding, 1536-well; stronger effect = lower value | activity change, % (test concentration not listed) | 0.49% of 340,000 active; in the data active = activity change below about -65%; inconclusive = mostly about -30% to -63%; note: % is set by controls: 0 for no effect and ±100 for the full control effect
#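 Steps: dispense buffer (Tris pH 8.0, NaCl 300 mM, TCEP 1 mM, BSA, Tween 20); add 5X protein mix (GST-E1A, His-CtBP, 125 nM each); pin 23 nL compound; 2 h at 37 °C, dark; add 5X beads (50 ug/mL); 1 h; read.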
# Six1-Eya2 blk = inhibitors of human Six1/Eya2 interaction; Q15475+O00167; AlphaScreen GST-Six1/His-Eya2 binding, biochemical; stronger effect = lower value; activity change, % (test concentration not listed); 0.56% of 360,000 active; AID 651725; in the data active = activity change below about -65%; inconclusive = mostly about -30% to -63%; note: % is set by controls: 0 for no effect and ±100 for the full control effect
#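 Six1/Eya2 binding was read as AlphaScreen signal after compounds were pinned into GST-Six1 plus His-tagged Eya2 (5X stock 250/500 nM) in pH 8.0 Tris/NaCl/TCEP buffer, beads added, then incubated 1 h, 37 C, dark.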
# Numbers without * were called inactive; ? = inconclusive; . = not tested or not shown; [ ] = dose if it differs, or a comment. Unless noted, calls come from the whole dose curve; as a rule, active = well fitted inhibition curve with a large enough effect; inconclusive = small, poorly fitted or top-dose-only effect; inactive = no such curve, though single readings can be large or run the other way.
SMILES,JMJD2A Tudor,HP1b binding inh,BAZ2B inh,G9a inh,CtBP-E1A blk,Six1-Eya2 blk
CCCc1cc(=O)[nH]c(SCC(=O)NC)n1,-8%,29%,-4%[57.1 µM],11%,6,5
CC(C)(C)c1nc(SCC(=O)N2CC(=O)Nc3ccccc32)c2ccccc2n1,5%,19%,-6%,8%,-17,-2
N=C1/C(=C/c2cccn2-c2ccc([N+](=O)[O-])cc2)C(=O)N=C2SC=CN12,-18%,70%,-31%,-1%,0,-10
NC(=O)CC(NC(=O)Cc1ccc(Br)cc1)c1ccc(NCCN2CCCCC2)c([N+](=O)[O-])c1 (stereo not drawn),-5%,21%,50µM*,.,0,-8
Cc1ccc(S(=O)(=O)N/N=C/c2ccc(C(=O)O)cc2)cc1,-5%,72%,7%,11µM*,5,-3
CC(C)c1ccc(NC(=O)C2CCCCN2S(=O)(=O)c2ccccc2)cc1 (stereo not drawn),2%,57%,0%,4%[2.33 µM],.,7
BrC(=C\c1ccccc1)/C=N/n1cnnc1,-7%,22%,-3%,16%,.,-1
Cc1ccc(C2C=C(c3ccccc3)Nc3nc(N4C(=O)CCC4=O)nn32)cc1 (stereo not drawn),79µM*,13%,50µM*,?,-2,-6
COc1ccc(NC(=O)/C(Cl)=C(/Cl)S(=O)(=O)Cc2ccc(C)cc2)cn1,-10%,33%,-7%,45µM*,?,?
Cc1ccccc1OCC(=O)NCC(C)NC(=O)COc1ccccc1C (stereo not drawn),-8%[57.1 µM],2%[57 µM],.,.,.,.
COc1ccc(Nc2ncc(C(=O)Nc3cccc(Cl)c3)c3ccccc23)cc1,79µM*,6%,79µM*,-4%[59 µM],.,.
Cc1noc(C)c1S(=O)(=O)N(C)C[C@@H]1OCc2cnnn2CCCC(=O)N([C@H](C)CO)C[C@@H]1C,.,.,.,.,5,9
COc1cc2c(cc1OC)-c1nnnn1C(C)(C)C2,-3%,39%,-1%,-1%[59 µM],2,-1
Cc1cc(C)cc(-n2ccnc2SCC(=O)Nc2ccccc2F)c1,?,?,28µM*,14µM*,.,.
c1cncc(N=c2scc(-c3cccc4ccccc34)n2CCCn2ccnc2)c1,35µM*,?,10µM*,?,-24,-24
COc1ccc(-c2csc(NC(=S)NC(=O)c3ccc(S(=O)(=O)N(C)C)cc3)n2)cc1OC,-5%,23%,-5%,?,-6,-2
CCCN(Cc1cccs1)C(=O)Nc1ccc(Br)c(C)c1,36%,112%,29%,29%[59 µM],.,.
CC(C)(C)NC(=O)C(=O)NNC(=O)c1ccccc1,8.9µM*,16%,?,?,9,4
CCOc1cc(CN2CCCC(CNC(=O)c3ccc(F)cc3)C2)ccc1OC (stereo not drawn),-7%,21%,-15%,11%,.,6
CCC(Sc1nnc(-c2ccc(C)c(Cl)c2)n1CC)C(=O)Nc1nccs1 (stereo not drawn),89µM*,41%,3%,?,-13,-13
O=C(O)C1CCCNC1 (stereo not drawn),-17%,24%,2%,-3%[59 µM],11,4
COCCCN(CC(=O)O)S(=O)(=O)c1cccc(Cl)c1,-6%,33%,-1%,50µM*,-3,1
COc1ccc(CNC(=O)C2C3C=CC4(CN(Cc5cccnc5)C(=O)C24)O3)cc1 (stereo not drawn),-14%,68%,0%,1%,4,-1
O=c1[nH]c(SCc2ccccc2)nc2ccsc12,-6%[57.1 µM],49%,-10%,10%,-16,0
COCCN1C(=O)C(=O)/C(=C(/O)c2cccc(OC)c2)C1c1ccco1 (stereo not drawn),?,4%,79µM*,.,-2,-1
SMILES,JMJD2A Tudor,HP1b binding inh,BAZ2B inh,G9a inh,CtBP-E1A blk,Six1-Eya2 blk
O=C(/C=C/c1ccc[nH]1)c1ccccc1,18µM*,-23%,?,?,0,6
COc1ccc(-c2ccc(OC)c([C@H]3[C@@H]4C=CCC[C@@]4(C)C(=O)N3Cc3ccccc3)c2)cc1OC,?,-1%,?,-24%[59 µM],-8,-23
Cc1cc2c(s1)c1cnn(Cc3ccccc3C)c(=O)c1n2C,-2%,.,.,.,.,.
CCOC(OCC)c1nc(N)[nH]c(=O)c1CCCCc1ccccc1,-15%,9%[57 µM],.,.,1,11
O=C(CNC(=O)c1ccncc1)Nc1ccc(F)c(F)c1,36%,55%,-12%,11%,-1,4
O=C(NCCc1ccc(F)cc1)C1CCCCC1,1%,19%,-2%,.,0,-1
CCOC(=O)c1c(-c2ccccc2)oc2ccc(O)c(CN(C)C)c12,-19%,18%,6%,?,1,2
O=[N+]([O-])c1ccc(CN2CCSCC2)cc1,1.6µM*,25µM*,71µM*,25µM*,0,-15
CCOc1ccc(C(=O)Nc2cc(C)ccn2)cc1,13µM*,-3%,1%,?,1,5
O=C(O)CSCC(=O)Nc1ccc(-c2nc3ccccc3s2)cc1,-30%,9%,-1%,45µM*,?,-27
O=c1cc(CN2CCN(Cc3ccc(F)cc3)C(CCO)C2)[nH]c2ccccc12 (stereo not drawn),-27%,21%,-2%,25µM*,0,-2
CCc1cccc(C)c1NC(=S)NCc1ccc2c(c1)cc(C)n2C,50µM*,-18%,25µM*,40µM*,-26,?
Fc1cccc(F)c1/C=N/NC(=S)Nc1cccnc1,-9%,39%,-11%,15%,-4,-2
Cc1cccc(NC(=O)CNC(=O)Cn2ncc(Cl)c(Cl)c2=O)c1C,45µM*,71µM*,.,.,-22,-12
CC(C)CC(CSc1ccc(Br)cc1)N1CCN(CCc2ccccc2)CCC1=O (stereo not drawn),-26%,12%,.,.,.,.
CCOc1cc(/C=C2/NC(=O)N(CC(=O)Nc3cccc(C)c3)C2=O)ccc1OC,6%,17%,1%,21%,1,-4
O=C(O)CSCc1nc2scc(-c3ccccc3)c2c(=O)[nH]1,-5%[57.1 µM],11%,-24%,50µM*,0,-2
COc1ccc(CNC(=O)c2ccc3c(c2)NC(=O)C(C)S3)cc1 (stereo not drawn),-25%,-15%,-21%,10µM*,-2,9
O=C(COc1ccccc1)NCC(c1ccc(Cl)cc1)N1CCCCC1 (stereo not drawn),-6%,37%,-6%,-2%[59 µM],.,.
